About 83,000 compounds went through this panel and 20% of them were active in at least one assay; those are over-represented in the sample as a whole.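 96-well plates, one dose, 48 hours. Percent growth reported; active if below 10.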 The source made the active and inactive calls.

For the assay, the system named is NCI-H226 lung. Briefly: NCI-60 one-dose screen, 48 h (100 = growth as untreated, 0 = no growth, -100 = all killed). Particulars: 10 µM. As to the method: Growth inhibition of the NCI-H226 human Non-Small Cell Lung tumor cell line is measured as a screen for anti-cancer activity. Cells are grown in 96 well plates and exposed to the test compound for 48 hours. Compounds are tested at a single concentration, which is 10^-5 M for most compounds. The reported endpoint is percent growth (GI% or GIPRCNT), where numbers from 0 - 100% represent growth inhibition, and numbers from -100% - 0 represent cell death. For example, a value of 40 represents 60% growth inhibition. A value of 0 means no net growth occurred over the course of the experiment. A value of -40 indicates 40% of cells at the beginning of the experiment died by the end of the experiment. A value of -100 means all cells are dead at the end of the experiment.
NCI-60 Human Tumor Cell Lines Screen was performed using the standard one-dose NCI protocol, which is described in more detail at https://dtp.cancer.gov/discovery_development/nci-60/default.htm.
Compounds with GIPRCNT values below 10 were considered active. Activity score was based on GIPRCNT using the following formula: […]
Score is 0 for GIPRCNT values of 100 or above, 50 for GIPRCNT values of 0, and 100 for GIPRCNT values of -100.
As to `CCCCCC(=O)O[C@]1(C(C)=O)CCC2C3CCC4=CC(=O)CC[C@]4(C)C3CC[C@@]21C` (stereo not given in full), the growth was 52.7% (inactive).
With `COc1cc2c3c(n([C@@H]4CCOC4)c(=O)c2cc1OC)-c1cc2c(cc1C3=O)OCO2` the figure was 24.2% (inactive); with `CC(=O)Nc1ccc(S(=O)(=O)c2ccnc3cc(Cl)ccc23)cc1`, 78.1% (inactive); with `Cc1ccc(NC(=O)N2CCCCC2)cc1[N+](=O)[O-]`, 94.9% (inactive).
Turning to `Cc1ccc(-n2nnnc2N)c(C)c1`, the growth was 115% (inactive).
The figure for `O=[N+]([O-])c1cc(Cl)cc(Cl)c1O` is 101% (inactive).
With `CCN(CC)CCNc1ccc(C)c2sc3cc(Cl)ccc3c(=O)c12` the figure was 75.2% (inactive); with `COc1ccc(-c2nnc(SCC(=O)Nc3ccc(C(=O)/C=C/c4ccccc4)cc3)n2-c2ccccc2)cc1OC`, 50.4% (inactive).
The figure for `CCOC(=O)c1cc(C(=O)c2cc(OC)c(OC)c(OC)c2)n2ccc(-c3cc[n+](CC(=O)c4cc(OC)c(OC)c(OC)c4)cc3)cc12` is 90.8% (inactive).
In the case of `CCNc1nc(C(F)(F)F)nc2c1sc(=S)n2-c1ccccc1`, the growth was 88.5% (inactive).
With `CN1C(=O)C2(Nc3cc(Cl)ccc3S2)c2cc(Cl)ccc21` (stereo not given) the figure was 80% (inactive); with `CC1OC2CC(=O)OC2C2=C1C(=O)c1c(O)c3c(c(O)c1C2=O)C1CC(O)C3(O)C(C)O1` (stereo not given), -69% (active).
In the case of `Cc1cc(=O)n2nnc3cc(Cl)c(Cl)cc3n12`, the growth is 112% (inactive).
`CCc1c2c(nc3ccc(OC(=O)N4CCC(N5CCCCC5)CC4)cc13)-c1cc3c(c(=O)n1C2)COC(=O)[C@]3(O)CC`: the growth is 7.44% (active).
With `COc1ccccc1/C=N\N/C(N)=N\N=C\c1ccccc1OC` the figure was 48.5% (inactive).
The figure for `COc1ccc(/C=C2\CCCC3=C2N=C2SC(C)=CN2C3c2ccc(OC)cc2)cc1` (stereo not given) is 94.1% (inactive); for `CC(C)N(CCOc1cccc(-c2nc3sccn3c2-c2ccnc(S(C)(=O)=O)n2)c1)C(C)C` it is 67.5% (inactive).
With `COc1cc(-c2nn(-c3cccc(NC(=O)NCCNS(=O)(=O)c4ccc(Cl)cc4)c3)cc2-c2ccncc2)ccc1Cl` the figure was 27.3% (inactive); with `C[C@]12CCC3c4ccc(O)cc4C[C@@H](CCCCCCCCCS(=O)CCCC(F)(F)C(F)(F)F)C3C1CC[C@@H]2O` (stereo not given in full), 94.2% (inactive).
With `CN1CCN(CCCn2c(=O)c3sc4ncccc4c3n3nnc(-c4ccccc4)c23)CC1`, the growth was 108% (inactive).
With `C=CCn1c(SCC(=O)Nc2ccc(C(=O)/C=C/c3ccc(Cl)cc3)cc2)nnc1-c1cc(-c2ccccc2)nc2ccccc12` the figure was 73.6% (inactive); with `Cc1cc(CC(C)CC(C)(C)C)n(O)c(=O)c1` (stereo not given) (tested in a mixture with another compound), 14.1% (inactive); with `O=C1CC(SC(=S)C2CCCC2=O)C(=O)N1` (stereo not given), 92.4% (inactive).
As to `C=CCNCCN1C(=O)c2ccc3c4c(ccc(c24)C1=O)C(=O)N(CCNCC=C)C3=O`, the growth was -51.6% (active).
For `CN(C)CCCOc1ccc(NC2=C(Cl)C(=O)C(Nc3ccc(OCCCN(C)C)cc3)=C(Cl)C2=O)cc1`, the growth is -84.1% (active).
For the compound `COc1ccc(-c2n[nH]nc2-c2cc(OC)c3c(c2OC)OCO3)cc1`, the growth is 75% (inactive).
With `CCOC(=O)Cn1c(=O)c2sc3ncccc3c2n2nnc(-c3ccccc3)c12` the figure was 103% (inactive); with `N#Cc1ccc(C(=O)CSc2nccc(Nc3ccc(C(=O)O)cc3)n2)cc1`, 101% (inactive).
The figure for `COc1ccc2cc(-c3nc4ccccc4s3)c(Cl)nc2c1OC` is 93.9% (inactive); for `COc1ccc(-c2nc(-c3nc4ccc(C)cc4[nH]3)cc3c2[nH]c2ccccc23)cc1` it is 63.9% (inactive); for `Cn1cnc([N+](=O)[O-])c1/C=C1\Oc2ccc(Br)cc2C1=O` it is 101% (inactive).
`CC(=O)Oc1cc(OC(C)=O)c2ccccc2c1OC(C)=O`: the growth was 88.4% (inactive).
On to `CCn1c(SCc2ccc(C)cc2)nnc1-c1nn(-c2ccc(Cl)cc2Cl)c(-c2ccc(Cl)cc2)c1C`, for which the growth was 11.6% (inactive).
The figure for `NS(=O)(=O)Oc1ccc2c(ccn2C(=O)C23CC4CC(CC(C4)C2)C3)c1` is 93.4% (inactive).
The figure for `COc1cc(C2CC(c3cc(Cl)c(C)cc3O)=NN2c2ccc(S(N)(=O)=O)cc2)cc(OC)c1OC` (stereo not given) is 23.5% (inactive); for `CCCCCCCCCCCCCCCCCC[n+]1ccc2c(C)c3c(c(C)c2c1)c1cc(O)ccc1n3CC` it is 58% (inactive).
With `Cc1cc(Br)nnc1Br` the figure was 87.2% (inactive); with `CNC(=O)c1cc(Oc2ccc3c(c2)sc2nc(-c4ccc(NC(=O)Nc5ccc(Cl)c(C(F)(F)F)c5)cc4)cn23)ccn1`, 101% (inactive); with `Cc1ccc(/C=C/C(=O)C(=O)/C=C/c2ccc(C)cc2)cc1`, 107% (inactive).
For the compound `O=C1OC(C(Cl)(Cl)Cl)OC1C(Cl)(Cl)Cl` (stereo not given), the growth was 110% (inactive).

The record behind these values is PubChem BioAssay (NCI).
